# High-throughput results deposited in PubChem by several laboratories.
# This is a sample that favours compounds with a hit; in the whole collection about 3.3% have one here.
# C2C12 statin: protects C2C12 myotubes from simvastatin toxicity; rescue of ATP level, % at 7.49 µM; ATP luminescence, 48 h; scaled: DMSO 0, geranylgeraniol control 100; hit rate 0.78% among 330,000;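 active = mean ATP rescue above about 67%, or every replicate alone reaching that limit, limit read from the data, passing the limit was not always enough; inconclusive = no clear call, values can overlap the other calls; inactive = mean under the limit and some replicate under it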;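 also: myotubes were challenged with 10 µM simvastatin during compound exposure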
# GAA850 FXN act: increases GAA850 frataxin promoter reporter activity; HEK293 lucGAA850 FXN promoter luciferase reporter, 24 h; percent of 10 µM SAHA response; activation, % at 6 µM; hit rate 0.56% among 360,000; AID 540364;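 active = activation above the average of all compounds screened plus 3 SD, cutoff fixed separately per campaign, cut at about 7.5% in these data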;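 also: 0% = DMSO wells and 100% = 10 µM SAHA wells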
# MITF TRPM1 HTS: increases MITF-driven TRPM1 promoter luciferase signal; SK-MEL-5 TRPM1-promoter luciferase, 24 h; % of positive control, neutral wells = 0; activation, % at 12.5 µM; hit rate 0.75% among 300,000; AID 588334;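 active = mean activation of at least 80% with every replicate also reaching 80%; inconclusive = mean reaches 80% but some replicate falls short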;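 also: 0% = neutral control wells and 100% = parthenolide positive control wells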
# esBAF inh: blocks esBAF chromatin remodeling in mouse ES cells | hit rate 2% among 350,000 | Bmi1-luciferase knock-in reporter, 24 h; 100% = twice the neutral-well signal | AID 602393 | reporter increase, % at 12.5 µM; in the data active = activation above about 40%; inconclusive = no clear call, values can overlap the other calls;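 also: 0% = median of the plate's neutral control wells and 100% = double that signal; a rise in the Bmi1 reporter signal indicates esBAF inhibition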
# Wnt act: Wnt/beta-catenin pathway activation. Wnt/beta-catenin reporter cell assay, activator, plate reader. hit rate 1.2% among 300,000. AID 743398. activation, % at 9.35 µM; in the data active = activation above about 30%, passing the limit was not always enough; inconclusive = no clear call, values can overlap the other calls;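 also: 0% = neutral control wells and 100% = positive control wells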
# Starred values were filed as active, the others as inactive; ? = inconclusive; / = no result given.
SMILES,C2C12 statin,GAA850 FXN act,MITF TRPM1 HTS,esBAF inh,Wnt act
O=C(Cc1ccc(-c2ccccc2)cc1)Nc1ccccn1,-76.9,3.2,68.9,42.6*,26.0
Cc1nn(-c2ccccc2)c(C)c1C(=O)Oc1ccccc1,3.3,3.3,?,62.1*,14.0
O=C(COc1ccc2ccccc2c1Br)N1CCCCC1,-2.8,6.0,40.0,76.0*,/
CO[C@@H]1CN(C)C(=O)c2cc(NC(=O)c3ccccc3)ccc2OC[C@H](C)N(C(C)=O)C[C@@H]1C,-9.8,/,/,-2.2,/
COc1ccccc1N1CCN(c2ccc3ccccc3n2)CC1,-5.2,4.0,108.3*,-6.8,22.8
CC(C=NNC(=O)C(=O)NN=CC(C)=Cc1ccccc1)=Cc1ccccc1,6.3,1.0,56.3,32.5,/
COc1cc(C)ccc1OCCCOc1ccccc1Cl,1.1,5.0,126.4*,71.2*,/
Cc1cc(NC(=O)CSc2nc3c(C)ccc(C)c3cc2C#N)no1,-2.2,-0.4,4.7,2.2,-0.4
c1ccc(NCc2cccnc2)cc1,-5.1,-3.2,12.1,-5.1,/
Cc1occc1C(=O)O/N=C(\N)c1ccc(Cl)cc1,-2.8,1.6,/,64.1*,63.4*
N#C/C(=C\c1ccc(Cl)cc1)c1nc2ccccc2o1,/,-0.1,21.6,/,13.6
O=[N+]([O-])c1ccc(NN=C(c2ccccc2)c2ccccc2)nc1,-0.3,0.3,1.3,-5.8,-0.5
COc1cc(CC(=O)O)c(C(C)=O)cc1OC,6.5,2.0,-11.8,48.1*,/
Cc1cccc(N(C(=O)Cc2cccs2)C(C(=O)NC2CCCC2)c2ccncc2)c1 (stereo not given),-3.0,2.9,13.9,2.4,4.7
CO[C@@H]1CN(C)C(=O)c2cc(NS(C)(=O)=O)ccc2OC[C@@H](C)N(Cc2cccnc2)C[C@@H]1C,-16.9,/,/,-1.3,/
c1ccc2c(-n3cccn3)cccc2c1,7.5,1.2,37.2,71.2*,/
Cn1ccc2cc(NC(=O)Nc3cccnc3)ccc21,-1.5,2.7,71.2,55.8*,12.9
CC1Cc2nc(SCC(=O)NCc3ccccc3)n(Cc3ccccc3)c(=O)c2S1 (stereo not given),0.4,4.3,2.0,0.1,1.9
N=c1c(S(=O)(=O)c2ccccc2)cc2c(=O)n3ccccc3nc2n1Cc1ccco1,/,2.1,1.1,/,/
C[C@H](CO)N1C[C@H](C)[C@H](CN(C)Cc2ccc(C(=O)Nc3ccccc3N)cc2)Oc2c(NS(=O)(=O)c3cccs3)cccc2C1=O,15.3,/,/,-19.3,/
COCc1nnc(NC(=O)c2sc3ccccc3c2Cl)s1,5.3,-0.1,/,50.8*,?
COc1cccc(CC(=O)Nc2ccc3c(c2)OC2(CCCC2)O3)c1,12.0,3.1,19.3,42.2*,2.8
C[C@@H]1CN([C@@H](C)CO)C(=O)Cc2cc(NC(=O)Cc3cn(C)c4ccccc34)ccc2O[C@H]1CN(C)Cc1ccc(Oc2ccccc2)cc1,76.2*,/,/,2.8,/
O=C(O)c1ccccc1-c1ccc(/C=C2\SC(=O)N(c3ccccc3)C2=O)o1,6.3,1.9,/,55.7*,12.8
Cc1cccc(C#CC2=CC(=O)CC(C)(C)C2)c1,16.3,3.5,/,31.3,-1.5
SMILES,C2C12 statin,GAA850 FXN act,MITF TRPM1 HTS,esBAF inh,Wnt act
CCCn1cc(NC(=O)c2cc(-c3ccccc3)on2)cn1,-2.9,1.6,12.9,52.8*,/
CCCCn1nc2cc(C(=O)NCc3ccc(C(F)(F)F)cc3C(F)(F)F)ccc2c1OCC,83.3*,1.4,7.6,5.6,-2.6
O=C(C[C@H]1CC[C@@H]2[C@H](COC[C@@H](O)CN2CCc2ccccc2)O1)NCc1ccc(F)cc1,-0.1,/,/,-5.6,/
O=C(Nc1ccccc1)C1=C[C@@H](C2CC2)C[C@@H](OCCCCO)O1,7.9,3.2,35.7,66.9*,?
C[C@H]1CN([C@@H](C)CO)C(=O)c2cc(C#Cc3ccncc3)cnc2O[C@@H]1CN(C)C(=O)c1ccccc1F,11.3,/,/,4.2,/
CCSc1nsc(NC(=O)Nc2ccccc2Cl)n1,-15.5,3.8,/,41.4*,5.3
c1ccc2nc(-c3ccc4c(c3)OCO4)ccc2c1,-12.0,2.4,/,7.1,50.2*
N/C(=N\OC(=O)CSc1ccccc1)c1ccc([N+](=O)[O-])cc1,/,4.3,24.8,/,39.0*
CC(C)NC(=O)Nc1ccc2c(c1)C(=O)N([C@H](C)CO)C[C@@H](C)[C@H](CN(C)Cc1ccc(Cl)c(Cl)c1)OCCCC[C@H](C)O2,/,/,/,-2.9,/
Oc1cc(Nc2ccccc2)cc2cccnc12,-11.4,0.0,-56.7,10.0,79.8*
O=C1CCCC2=C1C(c1ccc(O)c(O)c1)Nc1ccc3ncccc3c12 (stereo not given),-1.0,-1.1,-9.3,9.9,-0.2
CC=Cc1ccc2n(c1=O)C[C@@H]1[C@@H](CO)[C@H](C(=O)Nc3ccccc3)N(CC3CCCC3)[C@H]21 (mixture of isomers),13.0,/,/,5.3,/
COc1ccc(S(=O)(=O)N(C)C[C@H]2Oc3ccc(NC(=O)Nc4cccc5ccccc45)cc3CC(=O)N([C@H](C)CO)C[C@@H]2C)cc1,5.7,/,/,4.5,/
Cc1ccc(S(=O)(=O)Nc2ccc3c(c2)C(=O)N(C)[C@H]2CC[C@H](CC(=O)O)O[C@@H]2CO3)cc1,-0.9,/,/,-4.6,/
O=C(O)c1ccc2c(c1)OCCCO2,0.0,0.1,1.6,-4.3,14.0
Cc1noc(C)c1NC(=O)N(C)C[C@@H]1Oc2ccc(NC(=O)C3CC3)cc2C(=O)N([C@@H](C)CO)C[C@H]1C,-4.2,/,/,-4.5,/
Cc1cc(OCC(=O)N(C)C2CCCCC2)cc(C)c1Cl,/,4.6,45.3,/,-1.0
COc1ccc(S(=O)(=O)N2CC[C@@H]3[C@H]2c2cc(-c4ccc(C#N)cc4)ccc2N[C@@H]3CO)cc1,9.2,/,/,-20.5,/
Cc1ccc(-c2nc3cnccn3c2Nc2ccccc2)o1,15.9,3.4,/,44.5*,6.5
COc1cc(O)cc(/C=C/c2ccccc2)c1,-2.6,2.2,78.6,50.8*,-3.5
C/C(=N\OC(=O)c1ccccc1)c1cc(-c2ccc(Cl)cc2)no1,-2.9,0.7,64.9,7.4,/
CC1(C)NC(=O)N(CNc2cc(Cl)ccc2Cl)C1=O,99.9*,2.0,-2.7,-6.4,-4.5
Cc1[nH]n(-c2cccc(Cl)c2)c(=O)c1C=NCC(C)C,/,5.7,111.0*,/,3.0
CC(=O)Nc1ccc(N/C=C(\C=O)c2nc3ccccc3o2)cc1,-7.6,1.9,-25.5,4.2,-3.1
CCCCCCOc1ccc(/C(N)=N/O)cc1,-19.7,5.5,42.3,74.5*,/
O=C1CCCC2=C1C(c1cccs1)Nc1ccc3ncccc3c12 (stereo not given),139.1*,0.0,0.8,3.4,/
C=CCn1cc(-c2ccc(Cl)cc2)cc(C#N)c1=O,5.5,1.1,9.3,-10.1,/
